PubChem BioAssay (NCI)
The panel holds about 83,000 compounds, 20% with a hit somewhere; the sample as a whole holds those more often.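 Method: cells in 96-well plates; compound added at one concentration; 48 h incubation; percent growth measured; values under 10 scored active.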 A number with no mark means an inactive call. The source made the active and inactive calls.

Test system: HL-60(TB) leukemia
Experiment: NCI-60 one-dose screen, 48 h (100 = growth as untreated, 0 = no growth, -100 = all killed)
Settings: 10 µM unless noted

Question: How did the growth turn out when `COc1ccc(NC(=O)c2ccc(Nc3ncnc4c3cnn4-c3cccc(F)c3)cc2)cc1` was run?
Answer: Its growth is 94.9%.

Question: For `CC[C@@]12C=CCN3CC[C@]4(c5cc(NC(=O)COc6cc(OCC(=O)Nc7cc8c(cc7OC)N(C)[C@H]7[C@@](O)(C(=O)OC)[C@H](OC(C)=O)[C@]9(CC)C=CCN%10CC[C@]87[C@@H]%109)cc7oc(-c8ccccc8)cc(=O)c67)c(OC)cc5N(C)[C@@H]4[C@](O)(C(=O)OC)[C@H]1OC(C)=O)[C@H]32`, which growth is on record?
Answer: Its growth is 88.2%.

Question: For `CCOC(=O)c1csc(-c2ccc(COC(=O)c3ccccc3)o2)n1`, which growth is on record?
Answer: Its growth is 107%.

Question: Which growth does the source give for `COc1ccc(C)cc1OC` here?
Answer: The growth was 94.3%.

Question: How did the growth turn out when `NC(=O)c1ccc(-c2cccc3c(=O)nc(N4CCOCC4)oc23)cc1` was run?
Answer: Its growth is 97.5%.

Question: How did the growth turn out when `CCn1cc(C(=O)O)c(=O)c2cc(F)c(N3CCN(S(=O)(=O)c4c(C)cc(C)cc4C)CC3)cc21` was run?
Answer: Its growth is 73%.

Question: Which growth does the source give for `CN=C(N)N/N=C(\c1ccccc1)c1ccc(Br)cc1` here?
Answer: The growth was -52.5% (active).

Question: Which growth does the source give for `COc1ccc(/C=C2/CN(C(=O)c3ccccc3F)C/C(=C\c3ccc(OC)cc3)C2=O)cc1` here?
Answer: The growth was 51.4%.

Question: For `COc1ccc(-c2nc3c(c(-c4ccc(Cl)cc4)nn3-c3ccccc3)c(-c3ccc(O)cc3)c2C#N)cc1`, which growth is on record?
Answer: Its growth is 22.7%.

Question: How did the growth turn out when `CN=c1ccc2nc3ccc(N)cc3sc-2c1` was run?
Answer: The growth was -27.1% (active).

Question: `C[C@]12CC[C@@H]3c4ccc(O)cc4CC[C@H]3[C@@H]1CC[C@@H]2NS(=O)(=O)c1ccc(C(F)(F)F)cc1` was tested. Which growth did it give?
Answer: The growth was 19.5%.

Question: How did the growth turn out when `COCc1c(-c2ccc(NC(=O)Nc3cc(C(F)(F)F)ccc3F)c(F)c2)c2c(N)ncnn2c1CN1CCOCC1` was run?
Answer: Its growth is -22% (active).

Question: For `CN=C1C=CC(=C(c2ccc(N(C)C)cc2)c2ccc(N(C)C)cc2)C=C1`, which growth is on record?
Answer: Its growth is -1.23% (active).

Question: `CS(=O)/C(C#N)=C\C=C\c1cccc(Cl)c1` (stereo not given) was tested. Which growth did it give?
Answer: Its growth is -1.97% (active).

Question: `COCCn1cc(-c2nc(-c3c[nH]c4ncccc34)cs2)c2ccccc21` was tested. Which growth did it give?
Answer: The growth was 76.9%.

Question: Which growth does the source give for `Cc1cccc(Oc2ccc(Nc3ncnc4ccc(NC(=O)CNCCO)cc34)cc2Cl)c1` here?
Answer: Its growth is -26.1% (active).

Question: `NC1=C(c2nn[nH]n2)C(c2ccccc2Cl)c2ccc3ccccc3c2O1` (stereo not given) was tested. Which growth did it give?
Answer: The growth was 54.3%.

Question: With `Clc1ccc(-c2c3ccc(=[N+]4CCCCC4)cc-3oc3cc(N4CCCCC4)ccc23)cc1` as the molecule, how does the growth read?
Answer: The growth was -42.3% (active).

Question: How did the growth turn out when `CCC1S/C(=N\N=C(\C)c2cc3cc(Cl)ccc3o2)N(c2ccccc2)C1=O` (stereo not given) was run?
Answer: Its growth is 103%.

Question: Which growth does the source give for `COc1ccc(-c2cc(-c3cc(OC)ccc3OC)nc(N)c2C#N)cc1` here?
Answer: The growth was 90.4%.

Question: For `ClC1=NC(Cl)C(Cl)=N/C1=N\c1ncn[nH]1` (stereo not given), which growth is on record?
Answer: Its growth is -64.6% (active).

Question: For `O=C(CC1(O)C(=O)Nc2ccc(Br)cc21)c1ccc(Cl)cc1` (stereo not given), which growth is on record?
Answer: Its growth is 80.1%.

Question: Which growth does the source give for `CCCCCCN(CCCCCC)c1ccc(/C=C2/SC(=O)NC2=O)c(C)c1` here?
Answer: The growth was 77.1%.

Question: How did the growth turn out when `Cc1ccccc1C1CC(=O)c2ccccc2C1C` (stereo not given) was run?
Answer: Its growth is 98.6%.

Question: Which growth does the source give for `O=C1NC(=O)C(Cc2ccccc2)(Cc2ccccc2)N1` here?
Answer: The growth was 122%.

Question: For `COc1ccc2c(c1)N(Cc1ccc(Cl)cc1)CCC2N1CCCC1=O` (stereo not given), which growth is on record?
Answer: The growth was 53.9%.

Question: With `CCN(CC)c1ccc(/C=N\NC(=O)/C=C/C=C/c2ccc3c(c2)OCO3)c(O)c1` as the molecule, how does the growth read?
Answer: The growth was 2.66% (active).

Question: With `Cc1cc(C)nc(SC2=C(Nc3cccc(Cl)c3C)C(=O)N(Cc3ccccc3)C2=O)n1` as the molecule, how does the growth read?
Answer: Its growth is 10.4% [30 µM].

Question: With `NC(=O)Nc1ccc2ncnc(Nc3ccc(Cl)cc3)c2c1` as the molecule, how does the growth read?
Answer: Its growth is 99.9%.

Question: How did the growth turn out when `O=C1OC(Cc2ccccc2)C1c1ccccc1` (stereo not given) was run?
Answer: The growth was 84.7%.

Question: `CCN1C(=O)/C(=c2\sc3n(c2=O)C2C(NN=3)N(CC)C(=O)N2CC)c2ccccc21` (stereo not given) was tested. Which growth did it give?
Answer: The growth was -29.3% (active).

Question: How did the growth turn out when `S=CN1CCCCC1` was run?
Answer: Its growth is 102%.

Question: With `COc1cc2c(cc1OC)C(Sc1ccc(Cl)cc1)c1c(nc(N)c(C#N)c1N)O2` (stereo not given) as the molecule, how does the growth read?
Answer: The growth was -25.1% (active).

Question: For `CC(=O)OCC1CCC(COC(C)=O)CC1` (stereo not given), which growth is on record?
Answer: Its growth is 85.5%.

Question: For `CCOC(=O)Cc1cnn(C)c1NC(=O)c1ccc(Cl)cc1NC(C)=O`, which growth is on record?
Answer: Its growth is 102%.

Question: How did the growth turn out when `C=C1C(=O)O[C@H]2[C@H]1CC/C(Cn1cc(-c3ccccc3)nn1)=C\CC[C@@]1(C)O[C@@H]21` was run?
Answer: Its growth is -28.9% (active).

Question: For `COc1ccc2nc3cc(Cl)ccc3c(N3CCN(c4nccc(NCc5ccccc5)n4)CC3)c2c1`, which growth is on record?
Answer: The growth was 61.7%.

Question: Which growth does the source give for `CCOC(=O)c1cc(C(=O)c2cc(OC)c(OC)c(OC)c2)n2nc(C)ccc12` here?
Answer: Its growth is -24.2% (active).

Question: With `CN(C)CC1CCC(CN(C)C)C1=O` (stereo not given) as the molecule, how does the growth read?
Answer: Its growth is 84.2%.

Question: Which growth does the source give for `Cc1cc2ccccc2c(O)c1C#N` here?
Answer: The growth was 89.6%.
